{"source": "the supplement of paper PMC5662767", "note": "Counter-ions that a name gives are not always drawn.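 Also: flow cytometry read-out as median GFP intensity of gated cells, compounds added 30 min before Hh-conditioned or mock medium, mock-treated cells serving as unstimulated baseline.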", "data": [{"system": "Drosophila S2 cl14 SmoIP sensor cells", "assay": "normalized SmoIP GFP fluorescence (untreated unstimulated = 0%, untreated Hh-stimulated = 100%); higher = more Smo activation sensor fluorescence", "details": "stimulation: Hh conditioned medium (+Hh); compound concentration: 2 uM; 24 h", "units": {"normalized SmoIP GFP fluorescence": "%"}, "values": [{"smiles": "Cc1ccccc1-n1c(Cn2ncc3c(N)ncnc32)nc2cccc(C)c2c1=O", "normalized SmoIP GFP fluorescence": 115}, {"smiles": "CCCN1CCOC2c3cc(O)ccc3OCC21", "note": "(centres undefined)", "normalized SmoIP GFP fluorescence": 113}, {"smiles": "Cc1cccc(Cc2c[nH]cn2)c1C", "note": "[detomidine-hcl]", "normalized SmoIP GFP fluorescence": 139}, {"smiles": "C=CC[C@]1(O)CC[C@H]2[C@@H]3CCC4=CC(=O)CCC4=C3C=C[C@@]21C", "note": "[altrenogest]", "normalized SmoIP GFP fluorescence": 109}, {"smiles": "Cc1cccc(C(C)c2c[nH]cn2)c1C", "note": "(centres undefined) [medetomidine-hcl]", "normalized SmoIP GFP fluorescence": 108}, {"smiles": "COC(=O)C1=CCCN(C)C1", "note": "[arecoline]", "normalized SmoIP GFP fluorescence": 130}, {"smiles": "CNCC(=O)c1ccc(O)c(O)c1", "note": "[adrenalone-hcl]", "normalized SmoIP GFP fluorescence": 106}, {"smiles": "Cc1cccc([C@H](C)c2c[nH]cn2)c1C", "note": "[dexmedetomidine]", "normalized SmoIP GFP fluorescence": 108}, {"smiles": "C[C@]12N[C@H](Cc3ccccc31)c1ccccc12", "note": "[mk-801-maleate]", "normalized SmoIP GFP fluorescence": 103}, {"smiles": "N[C@@H]1C[C@H]1c1ccccc1", "note": "[tranylcypromine-2-pcpa-hcl]", "normalized SmoIP GFP fluorescence": 109}, {"smiles": "C[C@]12CC[C@H]3[C@@H](CC[C@@]45O[C@@H]4C(O)=C(C#N)C[C@]35C)[C@@H]1CC[C@@H]2O", "note": "[Trilostane]", "normalized SmoIP GFP fluorescence": 109}, {"smiles": "CCCN1C[C@H](CSC)C[C@@H]2c3cccc4[nH]cc(c34)C[C@H]21", "note": "[Pergolide-mesylate]", "normalized SmoIP GFP fluorescence": 119}, {"smiles": "COc1cc(-n2c(=S)[nH]c3ccccc3c2=O)c(Cl)cc1Cl", "note": "[mdivi-1]", "normalized SmoIP GFP fluorescence": 108}, {"smiles": "CNCC(O)c1ccc(O)cc1", "note": "(centres undefined) [synephrine-hcl]", "normalized SmoIP GFP fluorescence": 140}, {"smiles": "CN1CCc2cc3c(cc2[C@H]1[C@@H]1OC(=O)c2c1ccc1c2OCO1)OCO3", "note": "[bicuculline]", "normalized SmoIP GFP fluorescence": 101}]}, {"system": "Drosophila S2 cl14 SmoIP sensor cells", "assay": "normalized SmoIP GFP fluorescence (untreated unstimulated = 0%, untreated Hh-stimulated = 100%); higher = more Smo activation sensor fluorescence", "details": "stimulation: mock conditioned medium (-Hh); compound concentration: 2 uM; 24 h", "units": {"normalized SmoIP GFP fluorescence": "%"}, "values": [{"smiles": "Cc1cccc(C)c1NC(=O)CN1CCCC1=O", "note": "[Nefiracetam(Translon)]", "normalized SmoIP GFP fluorescence": -10.8}, {"smiles": "N#CC(C#N)=Cc1ccc(O)c(O)c1", "note": "[ag-18-tyrphostin-23]", "normalized SmoIP GFP fluorescence": -12}, {"smiles": "CC(=O)Nc1ccc(OC[C@](C)(O)C(=O)Nc2ccc([N+](=O)[O-])c(C(F)(F)F)c2)cc1", "note": "[Andarine]", "normalized SmoIP GFP fluorescence": 0.274}, {"smiles": "CCC(COC(=O)c1cc(OC)c(OC)c(OC)c1)(c1ccccc1)N(C)C", "note": "(centres undefined) [trimebutine]", "normalized SmoIP GFP fluorescence": -15.8}, {"smiles": "Fc1cc(F)c2c(c1)[C@H]1C=CC[C@H]1C(c1cccnc1)N2", "note": "(some centres undefined) [golgicide-a]", "normalized SmoIP GFP fluorescence": -5.15}, {"smiles": "C[C@]12CCC(=O)C(O)=C1CC[C@@H]1[C@@H]2CC[C@]2(C)C(=O)CC[C@@H]12", "note": "[Formestane]", "normalized SmoIP GFP fluorescence": -2.2}, {"smiles": "C[C@@H]1O[C@@H](O[C@H]2C[C@@H](O)[C@]3(CO)[C@H]4[C@H](O)C[C@]5(C)[C@@H](C6=CC(=O)OC6)CC[C@]5(O)[C@@H]4CC[C@]3(O)C2)[C@H](O)[C@H](O)[C@H]1O", "note": "[ouabain]", "normalized SmoIP GFP fluorescence": -2.08}, {"smiles": "CCN1CCN(C(=O)Cc2ccc(Nc3ncc(F)c(Nc4ccc(C(=O)Nc5ccccc5Cl)cc4)n3)cc2)CC1", "note": "[Aurora-A-Inhibitor-I]", "normalized SmoIP GFP fluorescence": 2.11}, {"smiles": "CN1CCC(c2c[nH]c3ccc(O)cc23)CC1", "normalized SmoIP GFP fluorescence": -2.82}, {"smiles": "CN1[C@@H]2C[C@@H](OC(=O)[C@H](CO)c3ccccc3)C[C@H]1[C@@H]1O[C@@H]12", "note": "[Scopolamine-hydrobromide]", "normalized SmoIP GFP fluorescence": -17.7}, {"smiles": "CN1[C@@H]2CC(O)C[C@H]1[C@@H]1O[C@@H]12", "note": "(some centres undefined) [scopine]", "normalized SmoIP GFP fluorescence": -12}, {"smiles": "C[C@H]1CNCCc2ccc(Cl)cc21", "note": "[lorcaserin-hcl]", "normalized SmoIP GFP fluorescence": -2.48}, {"smiles": "Cc1ccccc1-n1c(Cn2ncc3c(N)ncnc32)nc2cccc(C)c2c1=O", "normalized SmoIP GFP fluorescence": -6.79}, {"smiles": "CCCN1CCOC2c3cc(O)ccc3OCC21", "note": "(centres undefined)", "normalized SmoIP GFP fluorescence": -13.6}, {"smiles": "Cc1cccc(Cc2c[nH]cn2)c1C", "note": "[detomidine-hcl]", "normalized SmoIP GFP fluorescence": -8.77}, {"smiles": "C=CC[C@]1(O)CC[C@H]2[C@@H]3CCC4=CC(=O)CCC4=C3C=C[C@@]21C", "note": "[altrenogest]", "normalized SmoIP GFP fluorescence": -1.23}, {"smiles": "Cc1cccc(C(C)c2c[nH]cn2)c1C", "note": "(centres undefined) [medetomidine-hcl]", "normalized SmoIP GFP fluorescence": -1.63}, {"smiles": "COC(=O)C1=CCCN(C)C1", "note": "[arecoline]", "normalized SmoIP GFP fluorescence": -12.4}, {"smiles": "CNCC(=O)c1ccc(O)c(O)c1", "note": "[adrenalone-hcl]", "normalized SmoIP GFP fluorescence": -3.39}, {"smiles": "Cc1cccc([C@H](C)c2c[nH]cn2)c1C", "note": "[dexmedetomidine]", "normalized SmoIP GFP fluorescence": -2.59}, {"smiles": "C[C@]12N[C@H](Cc3ccccc31)c1ccccc12", "note": "[mk-801-maleate]", "normalized SmoIP GFP fluorescence": -3.16}, {"smiles": "N[C@@H]1C[C@H]1c1ccccc1", "note": "[tranylcypromine-2-pcpa-hcl]", "normalized SmoIP GFP fluorescence": -1.34}, {"smiles": "C[C@]12CC[C@H]3[C@@H](CC[C@@]45O[C@@H]4C(O)=C(C#N)C[C@]35C)[C@@H]1CC[C@@H]2O", "note": "[Trilostane]", "normalized SmoIP GFP fluorescence": -0.265}, {"smiles": "CCCN1C[C@H](CSC)C[C@@H]2c3cccc4[nH]cc(c34)C[C@H]21", "note": "[Pergolide-mesylate]", "normalized SmoIP GFP fluorescence": -0.889}]}]}
